Results from PubChem BioAssay (Tox21).
Unmarked numbers belong to inactive results. Inconclusive results are not listed. A call without a number means that no potency is given here. Activity calls are given as the source filed them. Unless noted, calls follow the shape of the dose curve; as a rule, active = well fitted curve in the direction sought with a large enough effect in the repeat runs; inconclusive = weak or mixed curves; inactive = no such curve, though single readings can be large; an effect the other way counts as inactive or inconclusive.

Key:
[1] = target: Progesterone receptor (Homo sapiens) (UniProt P06401); test: qHTS assay to identify small molecule agonists of the progesterone receptor (PR) signaling pathway (AID 1346784; calls by dose curve; also: nearly all actives have a fitted effect of over 30% in size)
Outline: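 PR-UAS-bla HEK 293T cells carrying a UAS-driven beta-lactamase reporter were seeded in medium with 2% charcoal-stripped FBS, preincubated 6 hr at 37C, then exposed to compounds in DMSO for 16 hr; agonism was read by LiveBLAzer B/G FRET fluorescence.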

[2] = target: Progesterone receptor (Homo sapiens) (UniProt P06401); test: qHTS assay to identify small molecule antagonists of the progesterone receptor (PR) signaling pathway (AID 1346795; active = well fitted inhibition curve with a large enough effect in the signal ratio in the repeat runs, not every such curve was filed as active; the % refers to the signal ratio)
Outline: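 PR-UAS-bla HEK293T cells carrying a UAS-driven beta-lactamase reporter were plated in medium with 2% charcoal-stripped FBS and rested 6 hr at 37C. Compounds were added with 1 nM R5020 (final) for 16 hr, then FRET substrate loaded 2 hr at room temperature.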

[3] = qHTS assay to identify small molecule antagonists of the progesterone receptor (PR) signaling pathway - cell viability counter screen (AID 1346798); also: series mostly up to about 92 µM; nearly all actives have a fitted effect of over 50% in size
Outline: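 PR-UAS-bla HEK293T cells in medium with 2% charcoal-stripped FBS were treated with compounds plus R5020 for 16 hr at 37C. Cell viability was then read by CellTiter-Glo luminescence after 30 min at room temperature in the same wells.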

[4] = qHTS assay to identify small molecule antagonists of the TGF-beta/Smad signaling pathway - cell viability counter screen (AID 1346824); also: nearly all actives have a fitted effect of over 50% in size
Outline: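 SBE-bla HEK 293T cells, incubated overnight, then compound plus 0.25 ng/mL TGF-beta1 (stock added) for 5 hr at 37 C. Viability was read in the same wells by CellTiter-Glo luminescence after 30 min at room temperature.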

[5] = qHTS assay to identify small molecule agonists of the TGF-beta/Smad signaling pathway - cell viability counter screen (AID 1346829); also: top concentration of the series differs between compounds; nearly all actives have a fitted effect of over 45% in size
Outline: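 In parallel with the Smad reporter read, viability of HEK 293T cells stably carrying SBE-bla is quantified by ATP luminescence following 5 hr compound treatment.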

[6] = qHTS assay to identify small molecule agonists of the TGF-beta/Smad signaling pathway (AID 1346859; active = well fitted activation curve with a large enough effect in the signal ratio in the repeat runs, not every such curve was filed as active; the % refers to the signal ratio; also: series mostly up to about 77 µM)
Outline: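 HEK 293T cells stably carrying a beta-lactamase reporter driven by the Smad binding element were seeded overnight, exposed to DMSO-dissolved compounds for 5 hr at 37 C, 5% CO2, then loaded with FRET substrate for 2 hr at room temperature.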

[7] = target: Thyrotropin-releasing hormone receptor (Homo sapiens) (UniProt P34981); test: qHTS assay to identify small molecule antagonists of the thyrotropin-releasing hormone receptor (TRHR) signaling pathway (AID 1346877; active = well fitted inhibition curve with a large enough effect in the repeat runs, not every such curve was filed as active; also: series mostly up to about 51 µM)
Outline: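 Antagonism is measured as suppression of the calcium response to 1 nM TRH in TRHR-HEK293 cells that have been dye-loaded for 2 h at 37 °C after overnight plating. Each compound is tested at 15 concentrations in triplicate.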

[8] = target: Thyrotropin-releasing hormone receptor (Homo sapiens) (UniProt P34981); test: qHTS assay to identify small molecule agonists of the thyrotropin-releasing hormone receptor (TRHR) signaling pathway (AID 1346891; calls by dose curve; also: series mostly up to about 58 µM)
Outline: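 TRHR-expressing HEK293 cells were plated 18 h at 37 °C/5% CO2, loaded with calcium dye 2 h at 37 °C, then given compound in DMSO; fluorescence was read kinetically for 3 min at 1 s intervals.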

[9] = Human pregnane X receptor (PXR) small molecule agonists, qHTS cell viability counter screen (AID 1346977); also: nearly all actives have a fitted effect of over 50% in size; also: potency is read from the fitted curve at half-maximal effect
Outline: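 PXR-Luc HepG2 cells in medium with 5% charcoal-stripped FBS were pre-incubated 5hr, then exposed to compounds for 24hr at 37C. Viability was read in the same wells by CellTiter-Fluor fluorescence, reagent added after 23hr with a 1hr incubation.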

[10] = Caspase-3/7 induction in HepG2 cells by small molecules, qHTS assay (AID 1346978); also: nearly all actives have a fitted effect of over 15% in size
Outline: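 Wild-type HepG2 cells, 2,000/well, settled 5 hr at 37 C and 5% CO2, then compound-treated for 17 hr; caspase-3/7 activity read by luminescent Caspase-Glo 3/7 after 30 min at room temperature.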

[11] = Caspase-3/7 induction in CHO-K1 cells by small molecules, qHTS cell viability counter screen (AID 1346979); also: nearly all actives have a fitted effect of over 35% in size; also: potency is read from the fitted curve at half-maximal effect
Outline: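 Wild-type CHO-K1 cells were seeded at 1,500 per well, rested 5hr at 37 C, then exposed to compounds in DMSO. After 16hr, CellTiter-Fluor reagent was added and fluorescence read 1hr later as the viability measure.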

[12] = Caspase-3/7 induction in CHO-K1 cells by small molecules, qHTS assay (AID 1346980); also: nearly all actives have a fitted effect of over 15% in size
Outline: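 Wild-type CHO-K1 cells exposed to compounds for 17hr at 37 C, 5% CO2. Caspase-3/7 activity then measured by Caspase-Glo 3/7 luminescence after 30min at room temperature.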

[13] = Caspase-3/7 induction in HepG2 cells by small molecules, qHTS cell viability counter screen (AID 1346981); also: series mostly up to about 92 µM; nearly all actives have a fitted effect of over 30% in size
Outline: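 Cell viability is measured as a cytotoxicity counter screen alongside the Caspase-Glo 3/7 readout in identical wells. Wild-type HepG2 cells are treated with test compounds for 16 hr at 37 C before CellTiter-Fluor addition and a 1-hr incubation.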

[14] = target: Nuclear receptor subfamily 1 group I member 2 (Homo sapiens) (UniProt O75469); test: Human pregnane X receptor (PXR) small molecule agonists, qHTS assay (AID 1346982); also: nearly all actives have a fitted effect of over 35% in size; also: potency is read from the fitted curve at half-maximal effect
Outline: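 Cells: HepG2 stably carrying PXR-Luc. Medium held 5% charcoal-stripped FBS. Compounds in DMSO added after 5 hr plating, incubated 24 hr, then luminescence quantified with ONE-Glo.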

[15] = target: Nuclear receptor subfamily 1 group I member 2 (Rattus norvegicus) (UniProt Q9R1A7); test: Rat pregnane X receptor (rPXR) activation by small molecules, qHTS assay (AID 1346983); conditions: rPXR luciferase reporter cells, One-Glo luminescence, 24 h; max activation: hits give high values; also: nearly all actives have a fitted effect of over 20% in size
Outline: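 Cell-based rPXR activation assay: rPXR cells, 2,000 per well, rested 5hr at 37 C, then exposed to compounds in DMSO for 24 hr at 37 C. Luciferase activity read by One-Glo luminescence after 30 min at room temperature.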

[16] = target: Nuclear receptor subfamily 1 group I member 2 (Homo sapiens) (UniProt O75469); test: CYP3A4 induction through human pregnane X receptor (PXR) by small molecules, qHTS assay (AID 1346984); also: nearly all actives have a fitted effect of over 40% in size; also: potency is read from the fitted curve at half-maximal effect
Outline: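 Quantitative HTS in DPX-2 cells, i.e. HepG2 transfected with PXR response element and CYP3A4-promoter luciferase. Compounds in DMSO incubated 24hr at 37C; then P450-Glo CYP3A4 substrate, 3uM final, 3hr; One-Glo luminescence.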

[17] = target: Nuclear receptor subfamily 1 group I member 2 (Homo sapiens) (UniProt O75469); test: Human pregnane X receptor (PXR) activation by small molecules, qHTS assay (AID 1346985); also: nearly all actives have a fitted effect of over 40% in size
Outline: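 DPX-2 cells (HepG2 co-transfected with a PXR response element and a CYP3A4-promoter luciferase construct) were seeded at 2,000 per well, rested 5 hr at 37C, then exposed to DMSO-dissolved compounds for 24 hr. Activation was read as luciferase luminescence.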

[18] = qHTS assay to identify small molecule agonists of the progesterone receptor (PR) signaling pathway - cell viability counter screen (AID 1346799; calls by dose curve; also: nearly all actives have a fitted effect of over 45% in size)
Outline: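 PR-UAS-bla HEK293T cells, 3,000 per well in medium with 2% charcoal-stripped FBS, were preincubated 6 hr at 37C, then exposed to compounds for 16 hr; viability was read as CellTiter-Glo luminescence after 30 min at room temperature.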

[19] = target: Cytochrome P450 2C19 (Homo sapiens) (UniProt P33261); test: Cytochrome P450 Family 2 Subfamily C Member 19 (CYP2C19) small molecule antagonists: luciferase reporter qHTS assay (AID 1671197); also: nearly all actives have a fitted effect of over 65% in size; also: potency is read from the fitted curve at half-maximal effect
Outline: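 Compounds were tested on CYP2C19 activity via proluciferin conversion to luciferin. The 37C, 1 h reaction followed NADPH addition; detection reagent stopped it.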

[20] = target: Cytochrome P450 2D6 (Homo sapiens) (UniProt P10635); test: Cytochrome P450 Family 2 Subfamily D Member 6 (CYP2D6) small molecule antagonists: luciferase reporter qHTS assay (AID 1671196); also: series mostly up to about 120 µM; nearly all actives have a fitted effect of over 50% in size
Outline: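 Enzyme and proluciferin substrate were first combined with test chemical for 10 min at room temperature. Adding NADPH regeneration solution started a 1 h reaction, stopped with luciferin detection reagent and read by luminescence 20 min later.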

Sequence of Nuclear receptor subfamily 1 group I member 2 (Homo sapiens) (O75469 whole entry, looked up): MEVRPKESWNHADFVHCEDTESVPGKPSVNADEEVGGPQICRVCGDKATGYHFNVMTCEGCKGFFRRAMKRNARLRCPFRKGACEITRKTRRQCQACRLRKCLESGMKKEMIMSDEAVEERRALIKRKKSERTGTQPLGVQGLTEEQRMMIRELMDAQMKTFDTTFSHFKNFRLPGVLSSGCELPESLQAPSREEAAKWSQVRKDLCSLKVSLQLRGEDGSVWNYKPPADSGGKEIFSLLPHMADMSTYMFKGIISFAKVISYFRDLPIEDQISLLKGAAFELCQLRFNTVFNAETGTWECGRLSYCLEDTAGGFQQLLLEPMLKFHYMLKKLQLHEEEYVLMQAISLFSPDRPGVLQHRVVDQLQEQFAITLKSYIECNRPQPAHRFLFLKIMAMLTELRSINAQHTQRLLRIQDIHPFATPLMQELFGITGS
Sequence of Cytochrome P450 2C19 (Homo sapiens) (P33261 whole entry, looked up): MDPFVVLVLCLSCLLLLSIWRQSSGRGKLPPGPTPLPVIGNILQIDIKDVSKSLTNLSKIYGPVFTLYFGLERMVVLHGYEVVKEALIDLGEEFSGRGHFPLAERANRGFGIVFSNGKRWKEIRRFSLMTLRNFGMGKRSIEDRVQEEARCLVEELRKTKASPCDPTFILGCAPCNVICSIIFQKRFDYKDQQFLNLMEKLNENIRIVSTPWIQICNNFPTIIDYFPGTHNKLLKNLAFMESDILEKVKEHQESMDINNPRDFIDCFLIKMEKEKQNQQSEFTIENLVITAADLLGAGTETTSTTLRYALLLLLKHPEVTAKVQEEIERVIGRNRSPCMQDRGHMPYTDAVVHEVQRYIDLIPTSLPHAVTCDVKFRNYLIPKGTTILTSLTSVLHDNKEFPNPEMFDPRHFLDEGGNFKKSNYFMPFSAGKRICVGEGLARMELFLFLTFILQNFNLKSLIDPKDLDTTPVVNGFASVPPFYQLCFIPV
Sequence of Thyrotropin-releasing hormone receptor (Homo sapiens) (P34981 whole entry, looked up): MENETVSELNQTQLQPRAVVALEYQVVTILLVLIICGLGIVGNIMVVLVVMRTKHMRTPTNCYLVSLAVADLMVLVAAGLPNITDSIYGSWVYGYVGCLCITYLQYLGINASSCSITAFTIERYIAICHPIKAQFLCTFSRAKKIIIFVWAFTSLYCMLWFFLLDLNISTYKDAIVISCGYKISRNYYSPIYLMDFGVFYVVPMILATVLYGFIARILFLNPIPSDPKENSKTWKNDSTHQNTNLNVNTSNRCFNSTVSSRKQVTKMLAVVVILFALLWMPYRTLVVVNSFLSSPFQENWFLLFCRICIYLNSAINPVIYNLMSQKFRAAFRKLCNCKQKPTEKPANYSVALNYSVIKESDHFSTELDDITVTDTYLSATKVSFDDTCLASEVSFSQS
Sequence of Cytochrome P450 2D6 (Homo sapiens) (P10635 whole entry, looked up): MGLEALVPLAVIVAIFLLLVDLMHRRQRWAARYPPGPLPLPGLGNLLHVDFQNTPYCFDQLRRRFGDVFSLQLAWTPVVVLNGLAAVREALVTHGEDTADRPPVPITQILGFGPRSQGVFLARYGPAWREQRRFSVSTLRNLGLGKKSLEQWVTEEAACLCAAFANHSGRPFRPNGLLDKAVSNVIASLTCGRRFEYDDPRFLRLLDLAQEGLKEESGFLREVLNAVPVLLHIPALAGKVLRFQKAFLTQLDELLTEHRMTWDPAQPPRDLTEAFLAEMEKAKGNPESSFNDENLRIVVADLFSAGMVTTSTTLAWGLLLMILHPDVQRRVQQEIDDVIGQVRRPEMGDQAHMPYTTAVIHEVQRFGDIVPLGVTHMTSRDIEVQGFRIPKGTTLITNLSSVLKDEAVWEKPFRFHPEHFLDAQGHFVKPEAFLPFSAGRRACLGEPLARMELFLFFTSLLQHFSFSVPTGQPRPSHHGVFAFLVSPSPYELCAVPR
Sequence of Progesterone receptor (Homo sapiens) (P06401 whole entry, looked up): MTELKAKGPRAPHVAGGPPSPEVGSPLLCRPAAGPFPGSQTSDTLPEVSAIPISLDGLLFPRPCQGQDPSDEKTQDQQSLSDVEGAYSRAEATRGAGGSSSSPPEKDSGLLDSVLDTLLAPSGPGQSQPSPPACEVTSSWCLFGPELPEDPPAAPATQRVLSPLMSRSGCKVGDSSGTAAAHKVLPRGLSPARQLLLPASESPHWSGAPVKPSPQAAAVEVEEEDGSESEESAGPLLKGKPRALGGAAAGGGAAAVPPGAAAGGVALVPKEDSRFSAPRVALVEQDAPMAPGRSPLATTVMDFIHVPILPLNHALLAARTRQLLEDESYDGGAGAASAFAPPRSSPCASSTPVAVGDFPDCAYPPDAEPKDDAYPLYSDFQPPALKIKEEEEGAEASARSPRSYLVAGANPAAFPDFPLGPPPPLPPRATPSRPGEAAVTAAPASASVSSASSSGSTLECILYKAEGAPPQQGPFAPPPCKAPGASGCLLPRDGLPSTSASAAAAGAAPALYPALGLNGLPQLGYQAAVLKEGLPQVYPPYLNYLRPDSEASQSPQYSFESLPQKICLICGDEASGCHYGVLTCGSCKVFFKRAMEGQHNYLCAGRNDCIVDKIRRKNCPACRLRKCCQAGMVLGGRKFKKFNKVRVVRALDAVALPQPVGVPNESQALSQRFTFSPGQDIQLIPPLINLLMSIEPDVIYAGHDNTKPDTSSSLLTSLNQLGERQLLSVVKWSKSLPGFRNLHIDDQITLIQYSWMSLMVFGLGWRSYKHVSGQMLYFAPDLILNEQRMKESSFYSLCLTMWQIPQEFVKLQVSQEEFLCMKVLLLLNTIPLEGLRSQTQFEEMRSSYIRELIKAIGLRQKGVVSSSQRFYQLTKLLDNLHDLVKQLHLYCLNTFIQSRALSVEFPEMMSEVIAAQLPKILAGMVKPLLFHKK
Sequence of Nuclear receptor subfamily 1 group I member 2 (Rattus norvegicus) (Q9R1A7 whole entry, looked up): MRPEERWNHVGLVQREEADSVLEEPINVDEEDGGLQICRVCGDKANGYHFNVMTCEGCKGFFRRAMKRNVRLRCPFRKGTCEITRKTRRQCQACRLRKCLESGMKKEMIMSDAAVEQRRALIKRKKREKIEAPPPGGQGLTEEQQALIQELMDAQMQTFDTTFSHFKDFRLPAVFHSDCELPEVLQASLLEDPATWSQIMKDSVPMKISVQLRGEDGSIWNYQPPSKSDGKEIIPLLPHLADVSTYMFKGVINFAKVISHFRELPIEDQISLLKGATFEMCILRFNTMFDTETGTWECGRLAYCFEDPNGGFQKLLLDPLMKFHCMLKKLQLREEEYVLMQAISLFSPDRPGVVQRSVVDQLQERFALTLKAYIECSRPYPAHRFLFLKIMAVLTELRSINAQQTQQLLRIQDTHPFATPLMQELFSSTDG

| Structure (SMILES) | Potency [1] | Potency [2] | Potency [3] | outcome [4] | outcome [5] | outcome [6] | outcome [7] | outcome [8] | Potency [9] | Potency [10] | Potency [11] | Potency [12] | Potency [13] | Potency [14] | max activation [15] [%] | Potency [16] | Potency [17] | Potency [18] | Potency [19] | Potency [20] |
| --- | --- | --- | --- | --- | --- | --- | --- | --- | --- | --- | --- | --- | --- | --- | --- | --- | --- | --- | --- | --- |
| CCCCCCCCCCCCCCCCN | inactive | inactive | inactive | inactive | inactive | inactive | inactive | inactive | inactive | inactive | inactive | inactive | inactive | inactive | -4.68 | inactive | inactive | – | – | – |
| CCC(=O)O[C@@H]1C[C@H]2CC[C@]1(C)C2(C)C | inactive | inactive | inactive | – | inactive | inactive | inactive | inactive | inactive | inactive | – | inactive | inactive | inactive | – | – | – | inactive | inactive | – |
| O=C(C1CCCCC1)N1CC(=O)N2CCCc3ccccc3C2C1 (centres undefined) | inactive | inactive | inactive | – | inactive | – | inactive | inactive | – | inactive | inactive | inactive | inactive | 7.5 µM (active) | – | – | – | inactive | 4.9 µM (active) | inactive |
| CS(C)=O | inactive | inactive | inactive | – | inactive | inactive | – | – | – | – | inactive | inactive | inactive | inactive | – | – | – | inactive | inactive | inactive |
| CCCCCCCCCCCCN1CCOCC1 | inactive | inactive | inactive | – | inactive | inactive | inactive | inactive | inactive | – | inactive | inactive | inactive | inactive | – | – | – | inactive | inactive | inactive |
| CC1=C(C)C(=O)C(C(CCCCCC(=O)O)c2ccccc2)=C(C)C1=O (centres undefined) | inactive | inactive | inactive | – | inactive | – | inactive | inactive | inactive | inactive | 26.6 µM (active) | – | inactive | inactive | -6.02 | 10 µM (active) | inactive | inactive | 24.5 µM (active) | inactive |
| CC(Cc1ccccc1)(NC(=O)CN)c1ccccc1 (centres undefined) | inactive | inactive | inactive | – | inactive | – | – | – | inactive | inactive | – | inactive | inactive | – | – | – | – | inactive | – | – |
| OCCOc1cccc(OCCO)c1 | inactive | inactive | inactive | – | inactive | inactive | inactive | inactive | inactive | – | inactive | inactive | – | inactive | – | – | – | inactive | inactive | inactive |
| CCC(CC)C(=O)O | inactive | inactive | inactive | – | inactive | – | inactive | inactive | inactive | inactive | inactive | – | inactive | inactive | – | – | – | inactive | inactive | inactive |
| CC(=O)Nc1ccn(C2COC(COC(=O)c3ccccc3)O2)c(=O)n1 (centres undefined) | inactive | inactive | inactive | – | inactive | – | inactive | inactive | – | inactive | inactive | inactive | inactive | inactive | – | – | – | inactive | inactive | – |
| Nc1ccccc1Nc1ccccc1 | inactive | – | – | inactive | inactive | inactive | inactive | inactive | 30.7 µM (active) | – | 27.4 µM (active) | inactive | – | 19.4 µM (active) | – | – | – | inactive | – | – |
| Cc1c(Cl)cccc1Nc1ccccc1C(=O)O | inactive | – | inactive | inactive | inactive | – | inactive | inactive | inactive | inactive | inactive | inactive | inactive | – | – | – | – | – | inactive | – |
| C[C@H](N)C(=O)N[C@@H](C)C(=O)NC1[C@H]2CN(c3nc4c(cc3F)c(=O)c(C(=O)O)cn4-c3ccc(F)cc3F)C[C@@H]12 (some centres undefined) | inactive | – | inactive | inactive | inactive | – | inactive | inactive | – | inactive | 7.5 µM (active) | inactive | – | 21.1 µM (active) | – | – | – | – | inactive | inactive |
